From PubChem BioAssay (NCI) come the findings set out here.

Holding throughout (test): NCI-60 one-dose screen, 48 h (100 = growth as untreated, 0 = no growth, -100 = all killed)
Holding throughout (conditions): 10 µM unless noted

Experiment [1] relates to T-47D breast.
The subject of experiment [2] is BT-549 breast.
Experiment [3] deals with MDA-MB-435 melanoma.
Experiment [4] deals with SW-620 colon.
The test system of experiment [5] is MCF7 breast.
Experiment [6] relates to HCT-116 colon.
The test system of experiment [7] is HCC-2998 colon.
For experiment [8], the system named is KM12 colon.

The panel holds about 83,000 compounds, 20% with a hit somewhere; the sample as a whole holds those more often.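 Results are percent growth after 48 hours of single-concentration exposure. 100 means growth as in untreated cells, lower positive values show inhibition; negative values down to -100 show cell death.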 A number with no mark means an inactive call. The source made the active and inactive calls. Rule for the calls: active = growth percent below 10; inactive = the rest.

As to `C/C(O)=C(/C=N\C(=S)Nc1ccc(S(=O)(=O)Nc2nccs2)cc1)C(=O)Nc1ccccc1C`, the growth in experiment [1] is 90.2%; in experiment [2] it was 99.2%; in experiment [3] it was 109%; in experiment [4] it was 95.6%; in experiment [5], 101%; in experiment [6], 94.7%. Besides, the growth in experiment [7] was 109%; in experiment [8], 96.8%.

With `C=C(OC(C)=O)c1ccccc1`, the growth in experiment [1] was 89.5%; in experiment [2] it was 107%; in experiment [3] it was 107%; in experiment [4] it was 97.4%; in experiment [5] it was 97.1%; in experiment [6], 98%. Also, the growth is 110% in experiment [7] and 102% in experiment [8].

As to `O=S(=O)(OCCOS(=O)(=O)c1ccccc1)c1ccccc1`, the growth in experiment [1] was 105%; in experiment [2], 86.4%; in experiment [3], 107%; in experiment [4], 102%; in experiment [5], 88%; in experiment [6], 87.4%. For the same compound, the growth is 72.8% in experiment [7] and 101% in experiment [8].

As for `CCOc1ccc2c(c1)c(C)cc(C)[n+]2CC`, the growth in experiment [1] is 69.5%; in experiment [2] it was 33.8%; in experiment [3] it was 73.9%; in experiment [4], 84%; in experiment [5], 72.3%; in experiment [6], 54.5%. Moreover, the values for the growth in experiment [7] and in experiment [8] were 82.9% and 17.6%, respectively.

For the compound `C=COC(=O)CCOCC(CC)CCCC` (centres undefined), the growth is 95.9% in experiment [1]; 93.6% in experiment [2]; 99.2% in experiment [3]; 105% in experiment [4]; 96.3% in experiment [5]; 101% in experiment [6]. The growth in experiment [7] is 105%; in experiment [8], 99.9%.

Take `S=C=Nc1ccc2ccccc2c1`: the growth in experiment [1] is 108%; in experiment [2] it was 96.2%; in experiment [3] it was 101%; in experiment [4] it was 105%; in experiment [5], 101%; in experiment [6], 103%. In addition, the growth is 95.7% in experiment [7] and 104% in experiment [8].

As for `CC(=O)Nc1ccc(/C=C2\SC(=S)N(/C=C(\C(C)=O)C(N)=O)C2=O)cc1`, the growth is 87.5% in experiment [1]; 92.3% in experiment [2]; 89.6% in experiment [3]; 96.9% in experiment [4]; 96.4% in experiment [5]; 92.2% in experiment [6]. The growth in experiment [7] is 94.4%; in experiment [8], 101%.

Turning to `CCOS(=O)(=O)c1ccc([N+](=O)[O-])cc1`, the growth is 101% in experiment [1]; 111% in experiment [2]; 107% in experiment [3]; 119% in experiment [4]; 103% in experiment [5]; 106% in experiment [6]. Further, the growth is 104% in experiment [7] and 108% in experiment [8].

With `CC(CO)(CO)C(=O)O`, the growth was 95.5% in experiment [1]; 109% in experiment [2]; 105% in experiment [3]; 104% in experiment [4]; 101% in experiment [5]; 102% in experiment [6]. The growth was 94.6% in experiment [7] and 106% in experiment [8].

On to `CC(=O)O[C@H]1CC[C@]2(C)C3=C(C(=O)C[C@H]2C1(C)C)[C@]1(C)CC[C@H]([C@H](C)CCC(=O)O)[C@@]1(C)CC3=O`, for which the growth in experiment [1] was 91.5%; in experiment [2] it was 93.9%; in experiment [3], 98.7%; in experiment [4] it was 85.5%; in experiment [5], 89.6%; in experiment [6], 99.2%. Moreover, the growth is 102% in experiment [7] and 106% in experiment [8].

With `Cc1cccc(C)c1NC(=S)/N=C\c1c(O)[nH]c(=O)[nH]c1=O`, the growth in experiment [1] is 104%; in experiment [2], 93.9%; in experiment [3], 107%; in experiment [4] it was 105%; in experiment [5], 93.6%; in experiment [6], 106%. Also, the results for the growth in experiment [7] and in experiment [8] were 102% and 103%, respectively.

For the compound `CC(C)=CCC[C@@H](C)[C@H]1CC[C@@]2(C)C3=C(CC[C@]12C)[C@@]1(C)CC[C@H](O)C(C)(C)[C@@H]1CC3`, the growth in experiment [1] was 92.8%; in experiment [2], 109%; in experiment [3] it was 101%; in experiment [4], 99.9%; in experiment [5], 97.3%; in experiment [6], 108%. Moreover, the growth in experiment [7] is 101%; in experiment [8], 109%.

`NCCCN1CCCC1=O`: the growth is 115% in experiment [1]; 110% in experiment [2]; 124% in experiment [3]; 108% in experiment [4]; 104% in experiment [5]; 107% in experiment [6]. Also, the figures for the growth in experiment [7] and in experiment [8] were 100% and 104%, respectively.

On to `Cc1ccc(N2C(=O)c3cccc4c(N)c(S(=O)(=O)O)cc(c34)C2=O)cc1`, for which the growth in experiment [1] was 112%; in experiment [2] it was 131%; in experiment [3], 115%; in experiment [4], 109%; in experiment [5], 110%; in experiment [6], 102%. In addition, the growth is 104% in experiment [7] and 99.3% in experiment [8].

On to `COc1cccc(N=CNc2cccc(OC)c2)c1`, for which the growth in experiment [1] was 92%; in experiment [2], 101%; in experiment [3], 102%; in experiment [4] it was 98.5%; in experiment [5], 92.2%; in experiment [6] it was 92.2%. Also, the results for the growth in experiment [7] and in experiment [8] were 98.9% and 87.8%, respectively.

As to `CCOc1ccc(C(=O)O)cc1`, the growth in experiment [1] was 100%; in experiment [2] it was 96.7%; in experiment [3], 104%; in experiment [4] it was 99.7%; in experiment [5], 94%; in experiment [6], 99%. Further, the growth in experiment [7] is 104%; in experiment [8] it was 112%.

As to `CCOC(=O)/C(O)=C(\C=N\C(=S)Nc1ccc(Cl)c(Cl)c1)C(=O)OCC`, the growth in experiment [1] was 58.3%; in experiment [2], 100%; in experiment [3], 87.1%; in experiment [4], 104%; in experiment [5], 81%; in experiment [6], 101%. In addition, the values for the growth in experiment [7] and in experiment [8] were 87.9% and 100%, respectively.

Turning to `CN(CCCN(C)CCC1CCCCC1)CCC1CCCCC1`, the growth in experiment [1] is 17.9%; in experiment [2], 39.2%; in experiment [3], -26.1% (active); in experiment [4], 75.2%; in experiment [5], -47.4% (active); in experiment [6], 47.2%. Further, the growth in experiment [7] is -30.1% (active); in experiment [8], 46.7%.
